Source: PubChem BioAssay
Shown are actives, neighbours in structure and some others; about 1.8% of the full set was active somewhere.
FPRL1 binder: ligands of human FPRL1, also counter-screen for FPR ligands; P25090; FPRL1-expressing cells, fluorescent ligand binding inhibition, flow cytometry; inhibition, % (concentration not given with the values); actives 0.3% (n = 24,000); AID 441;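 also: 0% = buffer alone and 100% = receptor blocker peptide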
VLA-4 allo ag: allosterically activates the human VLA-4 integrin; AID 528; activation, % at 10 µM (by protocol); 24,000 tested, under 10 active; P13612; Jurkat cells, LDV-FITC binding, flow cytometry;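 active = fluorescent ligand binding to cells raised by more than 40% of the manganese-induced maximum; inconclusive = compound's own fluorescence above 85% of the ligand control signal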;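 also: 0% = ligand binding without compound and 100% = manganese-stimulated maximal binding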
Jurkat autofluor: counter-screen for VLA-4 integrin: compound autofluorescence in Jurkat cells. flow cytometry; active compounds read high; 1 = vehicle-only cell background. fluorescence ratio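 (tested at 10 µM compound in the well)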. actives 0.61% (n = 24,000);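 active = fluorescence ratio above 2.44, which is 1 plus 3 SD of all ratios; inconclusive = signal too bright to measure linearly, ratio around 10 or more; inactive = fluorescence ratio below 2.44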;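 also: green fluorescence of cells measured with 488 nm excitation and 530 nm emission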
VLA-4 antagonist: inhibitors of LDV-FITC ligand binding to Mn2+-activated human VLA-4 integrin; P13612; Jurkat cells, LDV-FITC binding with Mn2+, flow cytometry; 100% = Mn2+-driven binding gain fully reversed; inhibition, % at 10 µM (by protocol); actives 0.2% (n = 24,000); AID 529;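 active = inhibition above 50%; inconclusive = compound itself fluorescent, judged against control cell fluorescence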;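 also: 0% = Mn2+ stimulated cells lacking compound and 100% = ligand binding without Mn2+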
FPR ligand: human FPR ligand, with FPRL1 counter-screen | AID 440 | P21462 | FPR-expressing cells, fluorescent ligand binding, flow cytometry | actives 0.74% (n = 24,000) | inhibition, % (concentration not given with the values);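 also: 0% = buffer wells and 100% = receptor blocker peptide wells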
Starred values were filed as active, the others as inactive; ? = inconclusive. Rule as the data show it, unless noted: active = inhibition above about 30%; inconclusive = no clear call, values can overlap the other calls; inactive = below that.

SMILES	FPRL1 binder	VLA-4 allo ag	Jurkat autofluor	VLA-4 antagonist	FPR ligand
CC(C)[C@@]1(NC(=O)[C@@H]2C=C3c4cccc5[nH]cc(c45)C[C@H]3N(C)C2)O[C@@]2(O)[C@@H]3CCCN3C(=O)[C@H](Cc3ccccc3)N2C1=O	1.3	?	3.51*	?	-4.2
O=c1c2ccccc2nc(N2CCCC2)n1-c1ccc(Cl)cc1	7.9	-6.0	0.98	23.0	-2.8
